High-throughput results deposited in PubChem by National Center for Advancing Translational Sciences (NCATS).
Sampled rows, rich in hits. Any-hit rate of the full collection: about 0.58%.
IL2 activator – activators of IL-2; hit rate 0.065% among 360,000; activation, % (series mostly up to about 46 µM); IL-2 activation reporter assay, cell-based qHTS; stimulated with anti-CD3/CD4/CD28 beads; in transgenic mouse T cells; in the data active = activation above about 50%; inconclusive = mostly about 30% to 49%; note: 0% is about no effect
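EGFP and DsRed fluorescence is measured by plate cytometry in unstimulated transgenic mouse T cells exposed to compound for 60 minutes, then stimulated 18 hours at 37 degrees C with anti-CD3/anti-CD4 beads plus anti-CD28.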
PKM2 act – PKM2 (human) enzyme activation; AID 1631; Potency, µM (top dose mostly 57.5 µM), without a hit: top-dose activation, actives largely listed as activators; hit rate 0.34% among 260,000; purified PKM2, Kinase-Glo ATP luminescence, activation; response scale: 0% is enzyme alone, no compound; note: potency is the fitted concentration of half-maximal effect; % is set by controls: 0 for no effect and ±100 for the full control effect; nearly all actives have a fitted effect of over 55% in size
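Purified hPK-M2 (>95%) run at intermediate activity with 0.1 mM ADP and 0.5 mM PEP in 50 mM imidazole pH 7.2, KCl, MgCl2; 1 h room temperature. ATP formed read by Kinase-Glo luminescence; normalized to uninhibited and no-enzyme controls.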
PINK1 modulator – PINK1 expression modulation; PINK1 immunofluorescence, high-content cytometry, 24 h; Potency, µM (doses to about 76.6 µM), for the others: at the top dose activation (PINK1 increase), most hits filed as activators; hit rate 0.2% among 410,000; AID 624263; active = well fitted activation curve with a large enough effect; inconclusive = small, poorly fitted or top-dose-only effect; cell line not stated here; note: potency is the fitted concentration of half-maximal effect; % of control where 0% means no effect; nearly all actives have a fitted effect of over 65% in size
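Readout is PINK1 immunofluorescence, quantified alongside mitochondrial, cell and nuclear markers by laser-scanning microplate cytometry. Cells from a stable line were exposed to compound titrations (5 concentrations) for 24 hours, with CCCP controls.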
Epigenetic reg – regulators of epigenetic silencing causing reporter derepression in mouse cells. hit rate 0.2% among 280,000. murine LDR cells, GFP reporter derepression, 30 h. AID 1865. Potency, µM (titrated, usually from 53.9 µM), for the others: top-dose GFP activation, most hits filed as activators; note: potency is the fitted concentration of half-maximal effect; % of control where 0% means no effect; nearly all actives have a fitted effect of over 60% in size
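Murine LDR cells carrying a silenced, genomically integrated CMV-driven GFP reporter were exposed to compound for 30 hours at 37 C. After PBS washes, GFP-positive cells (20–120 um objects) were counted by laser-scanning microplate cytometry.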
B2AR arrestin – beta2AR (human) beta-arrestin recruitment activity; AID 492947; beta-arrestin recruitment to beta2AR, cell-based reporter; Potency, µM (doses to about 46.1 µM), without a hit: top-dose activation, usual class: activators; hit rate 0.02% among 330,000;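 note: potency is the fitted concentration of half-maximal effect; 0% = DMSO controls and full agonism = EC100 isoproterenol or metaproterenol; nearly all actives have a fitted effect of over 65% in size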
Target sequence (P07550 whole entry, looked up): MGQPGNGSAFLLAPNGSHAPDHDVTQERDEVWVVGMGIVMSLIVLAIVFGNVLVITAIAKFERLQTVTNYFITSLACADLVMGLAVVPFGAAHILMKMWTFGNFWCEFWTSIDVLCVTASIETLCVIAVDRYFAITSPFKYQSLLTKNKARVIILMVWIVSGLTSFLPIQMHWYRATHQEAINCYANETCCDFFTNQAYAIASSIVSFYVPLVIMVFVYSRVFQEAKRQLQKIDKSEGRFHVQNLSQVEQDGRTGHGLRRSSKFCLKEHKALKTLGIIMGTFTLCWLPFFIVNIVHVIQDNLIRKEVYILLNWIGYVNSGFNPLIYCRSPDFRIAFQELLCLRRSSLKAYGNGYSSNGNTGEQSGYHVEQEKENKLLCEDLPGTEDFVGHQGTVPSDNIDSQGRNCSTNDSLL
* hit, by the source's call; ? = inconclusive; / = no result given; [ ] = another dose, or the depositor's remark. Unless noted, calls come from the whole dose curve; as a rule, active = well fitted curve in the direction sought with a large enough effect; inconclusive = small, poorly fitted or top-dose-only effect, or another doubt; inactive = no such curve, though single readings can be large; an effect the other way counts as inactive or inconclusive.

SMILES	IL2 activator	PKM2 act	PINK1 modulator	Epigenetic reg	B2AR arrestin
CCCCCOc1ccc(NC(=O)c2cc(SC)ccc2Cl)cc1	1.9	5.8%	14.1µM*	0.0%	-0.8%
COc1ccc(NC(=O)c2ccc(NC(=O)C(C)C)cc2)c([N+](=O)[O-])c1	10.7	-1.2%	?	14.1µM*	0.2%
Cc1cccc(NC(=O)/C(C#N)=C\c2cccnc2)c1	2.1	-3.7%	1.7%[38.3 µM]	0.0%	-1.0%
O=C(NCC1Cc2cc(F)cc(-c3cccnc3)c2O1)c1cnn(-c2ccccc2)c1 (centres undefined)	/	/	1.8%	/	/
Clc1ccccc1C1CC(c2ccccc2)=Nc2ccccc2N1 (centres undefined)	76.6*	-6.2%	18.3%	0.0%	0.3%
COC(=O)CCC(=O)N1CCc2cc(S(=O)(=O)N3CCc4ccccc43)ccc21	-1.2	12.6µM*	-0.5%	-0.9%	-0.5%
O=C(c1ccccc1-n1cccn1)N1CCOc2c(cc(-c3ncc(C(F)(F)F)cc3Cl)cc2OCC2CCCO2)C1 (centres undefined)	/	/	-0.7%	/	/
COc1ccc(-c2c[n+]3c4n2CCCCC4=C(c2ccc(Br)cc2)C3)cc1	-1.0	-1.5%	?	5.7%	-1.0%
Cc1cnc(C)c(-c2ccc(F)c3c2OC(CNC(=O)/C=C/c2cccs2)C3)n1 (centres undefined)	/	/	2.7%	/	/
O=C1CCCC2=C1C1(CCCC1)N=C(Nc1nc3ccccc3s1)N2	-2.1	-5.0%	11.2µM*	?	0.2%
CCOc1ccc(NC(=O)CSc2ncn[nH]2)c([N+](=O)[O-])c1	-0.1	15.8µM*	2.4%	0.0%	0.1%
COc1ccc(S[C@@H]2C[C@@H](C(=O)Nc3ccc4nccnc4c3)N(C3Cc4ccccc4C3)C2)cc1	/	/	0.7%	/	/
Oc1c(CN2CCOCC2)cc(COCc2ccccc2)c2cccnc12	-0.7	1.0%	-0.8%	3.98µM*	5.8µM*
COC(=O)C1CCCCN1Cc1nc(N(C)C)c2ccccc2n1 (centres undefined)	/	/	-0.6%	/	/
COc1cccc(CN2CCN(c3ccc(F)cc3)C2=O)c1	-2.6	28.2µM*	0.9%	0.7%	-0.6%
Cc1nc2ccccc2nc1CN1CCOc2ccc(C3(O)CCN(c4ccccc4F)CC3)cc2C1	/	/	1.1%	/	/
COc1ccc2nc3ccccc3nc2c1NC(=O)c1ccc(Br)cc1	3.2	-12.5%	14.1µM*	4.5%	-0.4%
COCCn1c(N)c(C(=O)NS(=O)(=O)c2ccc(C)cc2)c(=O)[nH]c1=O	1.8	25.1µM*	-1.0%	-2.7%	0.1%
CN(C)S(=O)(=O)c1cccc(NC(=S)Nc2cc(Cl)cc(Cl)c2)c1	-0.6	0.9%	?	0.8%	0.0%
CC1CCN(c2nnc(-c3cccs3)c3ccccc23)CC1	-0.1	-1.6%	21.5%	1.0%	-0.2%
CCCS(=O)(=O)NCc1c(C)ncc2c1CCN(C(=O)c1cccc(Cl)c1F)C2	/	/	-0.2%	/	/
COC(=O)c1cccc(C(=O)N2CCc3c(C(=O)OC)c(OCc4ccccn4)cc(=O)n3CC2)c1	/	/	-1.0%	/	/
Cc1nnc(NC(=O)CSc2ccc(-c3ccco3)nn2)s1	-2.0	20µM*	-0.8%	-0.1%	0.3%
CC(C)N1CCN(C(=O)c2cnn(-c3nccc(-c4ccc5c(c4)OCO5)n3)c2-c2ccco2)CC1	/	/	-0.9%	/	/
CCOC(=O)N1CCN(C(=O)CCN2C(=O)/C(=C\c3ccc(OC)c(OC)c3)SC2=S)CC1	93.4*	/	31.6µM*	/	/
SMILES	IL2 activator	PKM2 act	PINK1 modulator	Epigenetic reg	B2AR arrestin
O=[N+]([O-])c1cccc(Cl)c1NCCNS(=O)(=O)c1ccccc1	-0.7	14.1µM*	-0.4%	0.2%	0.1%
COc1cc(CN2CCC3(CCC(CNC(=O)c4ccccc4)O3)CC2)cc(OC)c1 (centres undefined)	/	/	0.4%	/	/
CCOC(=O)c1c(-c2ccccc2)csc1NC(=O)/C(C#N)=C/c1ccc(O)c(OC)c1	57.6*	16.2%	15.2%	25.1µM*	-0.1%
CCOC(=O)N1CCN(Cc2ccc3c(c2)CN(C(=O)c2cc(-c4ccccc4)on2)CCO3)CC1	/	/	0.4%	/	/
Cc1nc(N/N=C/c2ccccn2)sc1C	-0.7	-75.7%	12.1%	8.0%	-0.5%
Cc1cc(C)nc(-c2cccc3c2OC(CNC(=O)c2ccc(Cn4nc(C)cc4C)cc2)C3)n1 (centres undefined)	/	/	0.2%	/	/
COc1cc(OC)c(OC)cc1CN1CCCC(n2cc(C(=O)N3CCCCC3)nn2)C1 (centres undefined)	/	/	0.7%	/	/
CN(C)S(=O)(=O)c1cccc(NC(=S)Nc2ccc(Cl)cc2Cl)c1	1.1	1.9%	15.8µM*	1.4%	-0.1%
O=c1c(-c2ccccc2)nc2cnc(Nc3ccccc3)nc2n1C[C@H]1CCCO1	/	/	5.9%	/	/
COc1ccc2c(c1)OC(C)CN(CCNC(=O)c1csc(-c3cccs3)n1)C2 (centres undefined)	/	/	-1.1%	/	/
Cc1ccc(N2C(=O)CC(Sc3ccccc3C(=O)O)C2=O)c([N+](=O)[O-])c1 (centres undefined)	-1.3	?	1.0%	-4.3%	-0.3%
COC(=O)c1cc2n(n1)CCN(Cc1cccc(OC)c1)C2=O	3.3	20µM*	0.9%	-1.1%	-0.3%
O=C(CCN1C(=O)/C(=C/C=C/c2ccccc2)SC1=S)Nc1cccnc1	69.0*	25.8%	2.8%	2.0%	1.5%
O=C(NCc1ccccc1Cl)c1ccc(Nc2nc3ccccc3n3nnnc23)cc1	/	/	-0.4%	10µM*	/
CC(=O)c1sc(NC(=O)c2ccc(Cn3cc(Br)cn3)o2)nc1C	1.1	11.2µM*	-1.3%	1.3%	0.1%
COCc1cc(CN2CCN(C)CC2)c(O)c2ncccc12	-0.3	-3.2%	17.2%	?	-0.7%
Cc1ccc2[nH]c(=O)c3cc(C(=O)N4CCN(C(=O)c5ccco5)CC4)sc3c2c1	-4.2	15.8µM*	0.9%	0.7%	-0.1%
O=C(c1ccc(S(=O)(=O)c2ccccc2Cl)c([N+](=O)[O-])c1)N1CCN(Cc2ccccc2)CC1	-0.3	11.2µM*	-0.1%	-0.9%	-0.7%
COc1ccc(N2C(=O)CC(Sc3ccccc3C(=O)O)C2=O)c([N+](=O)[O-])c1 (centres undefined)	-2.3	20µM*	-0.2%	1.1%	0.3%
CCNC(=O)c1c(NC(=O)c2nc(SCC)ncc2Cl)sc2c1CCCC2	/	/	0.9%	/	/
Cc1ccc(-n2cc(C(=O)c3cc(Cl)ccc3O)cc(C#N)c2=O)cc1	-0.3	4.0%	17.8µM*	-1.3%	3.8%
CC[n+]1c(/C=C/N(C)c2ccccc2)oc2ccc(F)cc21	-4.2	3.3%	1.3%	11.3%	4.3%
Cc1oc2c(C)c(O)ccc2c(=O)c1N1C(=O)c2ccccc2C1=O	-0.3	5.8%	0.7%	-0.9%	-2.0%
COc1ccc(NC(=O)CSc2ncn[nH]2)c([N+](=O)[O-])c1	-1.2	?	/	0.0%	-0.1%
CN(C)c1ccc(/C=C2\SC(=S)N(Nc3ncc(C(F)(F)F)cc3Cl)C2=O)cc1	19.6	-2.2%	17.8µM*	14.1µM*	-0.9%
